A selection: hits, their analogues and other compounds. The true share with any hit is near 27%.
CYP2C9 inhib: inhibitors of human CYP2C9; P11712; CYP2C9 Supersomes, luciferin-H conversion, luminescence; inhibition, % at 5 µM; 96,000 compounds, 20% hits; AID 777;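 active means blocking of liver enzyme CYP2C9 beyond about 50% at 5 µM, limit read from the data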
EphB4 ephrin blk: blocks human EphB4 binding to ephrin-B2 | P54760 | EphB4 LBD / TNYL-RAW-Alexa532 peptide, fluorescence polarization | inhibition, % at 7 µM | 97,000 compounds, 0.15% hits;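 active means inhibition above the screen-wide mean inhibition plus 3 SD, cut at about 15% in these data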
Target sequence (P54760 whole entry, looked up, the tested form may be a part): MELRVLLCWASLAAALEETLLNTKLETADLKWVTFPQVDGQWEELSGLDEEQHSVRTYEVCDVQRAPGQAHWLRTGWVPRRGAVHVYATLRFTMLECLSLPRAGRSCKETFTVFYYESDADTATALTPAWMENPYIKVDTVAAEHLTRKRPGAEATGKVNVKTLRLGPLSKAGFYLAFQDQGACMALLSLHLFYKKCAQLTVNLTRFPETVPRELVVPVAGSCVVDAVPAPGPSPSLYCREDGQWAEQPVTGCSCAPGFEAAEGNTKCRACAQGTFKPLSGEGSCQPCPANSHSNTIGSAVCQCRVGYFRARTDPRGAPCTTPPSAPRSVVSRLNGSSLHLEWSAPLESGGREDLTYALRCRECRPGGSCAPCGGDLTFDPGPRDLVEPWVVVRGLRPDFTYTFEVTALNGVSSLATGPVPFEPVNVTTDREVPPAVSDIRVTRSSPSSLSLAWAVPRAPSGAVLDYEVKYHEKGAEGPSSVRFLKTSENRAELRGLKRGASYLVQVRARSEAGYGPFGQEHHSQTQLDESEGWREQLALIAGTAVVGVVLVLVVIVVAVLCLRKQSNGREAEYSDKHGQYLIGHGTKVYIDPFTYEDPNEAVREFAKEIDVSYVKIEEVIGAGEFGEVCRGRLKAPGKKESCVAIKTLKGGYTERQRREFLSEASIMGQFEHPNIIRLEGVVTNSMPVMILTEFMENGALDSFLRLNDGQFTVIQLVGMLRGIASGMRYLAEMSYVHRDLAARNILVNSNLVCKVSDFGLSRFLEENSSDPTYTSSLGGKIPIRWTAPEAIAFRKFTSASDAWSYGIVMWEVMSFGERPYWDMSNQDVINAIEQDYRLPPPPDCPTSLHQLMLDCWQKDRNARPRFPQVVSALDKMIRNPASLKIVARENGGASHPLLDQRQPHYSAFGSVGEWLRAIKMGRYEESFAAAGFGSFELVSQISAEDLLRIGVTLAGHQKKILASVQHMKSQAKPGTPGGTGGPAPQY
CYP2C19 activ: activators of human cytochrome P450 2C19 | activation factor at 5 µM | P33261 | recombinant CYP2C19, luciferin-H EGE luminescence; active compounds read high; 0 = fully inhibited enzyme, 1 = untreated enzyme | 96,000 tested, under 10 active | AID 1025;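 active means activation factor of at least 2 at 5 µM in the primary screen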
CYP2C19 inh: inhibitors of human CYP2C19; P33261; CYP2C19 Supersomes, luciferin-H EGE luminescence, 30 min; inhibition, % at 5 µM; 96,000 compounds, 21% hits;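 active means CYP2C19 inhibition above a set limit at 5 µM in the primary screen, cut at about 50% in these data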
CYP2C9 activ: increases human cytochrome P450 2C9 activity; recombinant CYP2C9, luciferin-H conversion, luminescence; active compounds read high; factor 1 = untreated enzyme, 0 = blocked; 96,000 compounds, 1.4% hits; P11712; activation factor at 5 µM; AID 1024;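 active means activation factor of 2 or more for CYP2C9 at a 5 µM dose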
Large screens that a line does not name were inactive.

COc1ccc2[nH]c3nc(SCc4nnc(-c5ccccc5)o4)nnc3c2c1	CYP2C9 inhib 64.3
C=CCSc1nnc(-c2ccncc2)n1-c1ccc(OCC)cc1	CYP2C9 inhib 54.1, CYP2C19 inh 99.2
COc1ccc(C(C)=O)c(OC(=O)c2ccc(OC)c(OC)c2)c1	none
CC12CN3CC(C)(CN(C1)C3c1ccc3c(c1)OCO3)C2=O (stereo not given)	CYP2C19 inh 53
CCN(CC)C(=O)COc1cc(C)cc2oc(=O)cc(-c3ccccc3)c12	none
Cc1ccc(C(=O)Oc2ccccc2N2C(=O)C3CCC(C)CC3C2=O)cc1 (stereo not given)	CYP2C9 inhib 58.1, CYP2C19 inh 54.5
COC(=O)c1ccc(C)c(NS(=O)(=O)c2ccc(OC)cc2)c1	CYP2C9 inhib 69.5, CYP2C19 inh 100.2
CN(C)c1nc(N)nc(/C(C#N)=C/C2CC3C=CC2C3)n1 (stereo not given)	none
CS(=O)(=O)N(CC(=O)NC1CCCCCC1)Cc1ccccc1	CYP2C19 inh 86.6
COc1cc(CNCc2cccs2)ccc1OCc1cccs1	CYP2C19 inh 50
CC(=C/c1ccco1)/C=N/N1CCN(c2ccccc2)CC1	CYP2C19 inh 55.2
c1ccc2c(c1)[nH]c1c(N3CCC4(CC3)OCCO4)ncnc12	CYP2C19 inh 68
CCOc1ccc(CCNC(=O)c2cc3sccc3n2CC)cc1OCC	CYP2C19 inh 51
O=C(NCC1OCCc2ccccc21)c1ccco1 (stereo not given)	none
CCCOc1ccc(N2C(=O)CC(N3CCOCC3)C2=O)cc1 (stereo not given)	none
O=C(Cn1cc[n+](CC(=O)c2ccccc2)c1)c1ccccc1	none
CCOC(=O)c1c(-c2cccs2)csc1NC(C)=O	none (no result: CYP2C9 inhib, CYP2C19 activ, CYP2C19 inh, CYP2C9 activ)
CCOC(=O)C1=C(C)N=c2s/c(=C3\C(=O)Nc4ccccc43)c(=O)n2C1c1ccc2c(c1)OCO2 (stereo not given)	CYP2C9 inhib 59
C/C(CC(=O)Nc1ccc(OCc2ccccc2)cc1)=N\NC(=O)C(=O)Nc1ccccc1C	none
Cc1ccc(C(=O)NCCCN2CCOCC2)cc1	none (no result: CYP2C9 inhib, CYP2C19 activ, CYP2C19 inh, CYP2C9 activ)
Cc1sc2nc(SCC(=O)NCc3ccco3)n(C)c(=O)c2c1C	none
CN(C)c1nc(C(=O)OCCO)nc(N(C)C)n1	none
O=[N+]([O-])c1cccc(/C(=N/N=C/c2ccccc2Br)C23CN4CN(CN(C4)C2)C3)c1	none
CC(C)(C)c1cc(NC(=O)COc2ccc(Br)cc2)n(-c2ccccc2)n1	none
CC(C)Cn1c(N)c(C(=O)COC(=O)CC23CC4CC(CC(C4)C2)C3)c(=O)n(C)c1=O	CYP2C9 inhib 84.6, CYP2C19 inh 62.7
COc1cc(CCC(=O)Nc2cc(Cl)ccc2N2CCN(C)CC2)cc(OC)c1OC	CYP2C19 inh 64.1
CCOC(=O)C1=C(CSc2nc(C)cc(C)c2C#N)OC(N)=C(C#N)C1c1cccs1 (stereo not given)	CYP2C19 inh 86
CSc1nnc(-c2sc3cc(Cl)ccc3c2Cl)n1C	CYP2C19 inh 52.5
CCC(C)NC(=O)C(CCSC)NC(=O)c1ccccc1 (stereo not given)	none
COc1cccc(C(=O)OCCN2C(=O)c3ccccc3C2=O)c1OC	CYP2C19 inh 89.9
CCOC(=O)c1ccc(NC(=O)CSc2nc3c(c(=O)n2C)SC(C)C3)cc1 (stereo not given)	CYP2C9 inhib 51
C/C=C/COC(=O)c1[nH]c2c(c1C)C(=O)CC(c1ccc(N(C)C)cc1)C2 (stereo not given)	CYP2C9 inhib 64.6 (no result: EphB4 ephrin blk)
CCCCOC(=O)Nc1nnc(-c2ccccc2OC)s1	CYP2C9 activ 4.2
CCc1nnc(NC(=O)CSc2nnc(-c3ccoc3C)n2-c2ccc(C)cc2)s1	CYP2C9 inhib 66, CYP2C19 inh 64
Cc1ccc(S(=O)(=O)/C(C#N)=C/c2c(N3CC(C)OC(C)C3)nc3ccccn3c2=O)cc1 (stereo not given)	CYP2C9 inhib 56.7
Cc1nn(C)c(C)c1S(=O)(=O)N1CCCC(C(=O)N2CCN(c3ccc(Cl)cc3)CC2)C1 (stereo not given)	CYP2C9 inhib 91, CYP2C19 inh 84
CC(C)CCNC(=O)COC(=O)c1ccc(Br)o1	none
O=C(COc1cccc(Cl)c1)Nc1ccc(N2CCOCC2)cc1	none
Cc1ccccc1NC(=O)c1cnc(Nc2nc3ccccc3s2)nc1C	none
Cc1nnc(SCc2nnc(-c3ccc(Cl)cc3)o2)n1-c1ccccc1	CYP2C19 inh 60.4 (no result: EphB4 ephrin blk)
Cc1cccc(N2C(=O)CC(Sc3nc(-c4ccccc4)c4cc(Cl)ccc4n3)C2=O)c1 (stereo not given)	CYP2C9 inhib 58
Cc1cnnc2ccc3c(no[n+]3[O-])c12	none
COC(=O)C1=CN(CC2CCCO2)C=C(C(=O)OC)C1c1ccsc1 (stereo not given)	CYP2C9 inhib 52 (no result: EphB4 ephrin blk)
O=C(CSc1nc2c(sc3ccccc32)c(=O)n1CCO)NCc1ccco1	none
COc1ccc(CN(C)CC(=O)c2c(N)n(Cc3ccccc3)c(=O)n(C)c2=O)c(OC)c1	none
c1nc(N2CCN(Cc3ccc4c(c3)OCO4)CC2)c2[nH]cnc2n1	none (no result: EphB4 ephrin blk)
COc1ccc(-c2cc3nc4n(c(=O)c3s2)CCC4)cc1	CYP2C9 inhib 51.1, CYP2C19 inh 70.1
O=C(CSC1=NCCN1)NC12CC3CC(CC(C3)C1)C2	none
CCc1nnc(NS(=O)(=O)c2ccc(NC(=S)NC(=O)/C=C/c3ccc(C(C)C)cc3)cc2)s1	CYP2C9 inhib 77
Cn1ncc(Cl)c1C(=O)N1CCc2ccccc21	none
Cc1cc2n(n1)C(c1ccccc1Cl)Nc1ccccc1-2 (stereo not given)	CYP2C9 inhib 75.4, CYP2C19 inh 85.8
CS(=O)(=O)c1nc(-c2ccco2)cc(C(F)(F)F)n1	none
CCOC(=O)c1c(NC(=O)C2c3ccccc3Oc3ccccc32)sc(C(C)=O)c1C	CYP2C9 inhib 94.4
COC(=O)c1cc2occc2n1CC(=O)Nc1ccc(OC)c(OC)c1	none
Cc1sc2nc(SCC(=O)NCc3ccco3)n(CCc3ccccc3)c(=O)c2c1C	CYP2C9 inhib 65
COc1ccc(N2CCN(C(=O)CN(CCc3ccccc3)S(C)(=O)=O)CC2)cc1	none
CC(=O)c1cccc(NC(=O)C2CCN(S(=O)(=O)c3ccc(C)cc3)CC2)c1	none (no result: CYP2C9 inhib, CYP2C19 activ, CYP2C19 inh, CYP2C9 activ)
O=C(c1ccco1)N1CCN(C(c2coc3ccc(Cl)cc3c2=O)c2nnnn2C2CCCC2)CC1 (stereo not given)	none (no result: CYP2C9 inhib, CYP2C19 activ, CYP2C19 inh, CYP2C9 activ)
CCc1nc(SCC(=O)N2c3ccccc3Sc3ccccc32)c2ccccc2n1	CYP2C9 inhib 53
CCOC(=O)c1c(C)oc2c1c(C(c1cccnc1)N1CCN(C)CC1)c(O)c1ccccc12 (stereo not given)	CYP2C19 inh 63 (no result: EphB4 ephrin blk)
CCOCCCNC(=O)C(c1ccc(Cl)cc1)N1CCN(c2ccccc2)CC1 (stereo not given)	CYP2C19 inh 51 (no result: EphB4 ephrin blk)
CCN(CC(=O)NC(C)C)Cc1nc2sc3c(c2c(=O)[nH]1)CCC3	none
Cc1ccnc(NC(=O)COC(=O)C2COc3ccccc3O2)n1 (stereo not given)	none
Cc1cc(C)n(-c2ccc3cccc(NS(C)(=O)=O)c3n2)n1	none

High-throughput results: PubChem, several laboratories
